{"source": "paper PMC4336329", "about": "(PLoS ONE, 2015)", "note": "Among all 310,000 compounds or so, about 14,000 (4.5%) showed an effect of 50% or more. Effects have a minus sign here. The sample as a whole holds a higher share of strong results than the screen did.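 Note: peak tail current of the secondary pulse compared with the same well before compound.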"}
{"target": "human ether-à-go-go-related gene (hERG) potassium channel (human, UniProt Q12809)", "sequence (Q12809 whole entry, looked up)": "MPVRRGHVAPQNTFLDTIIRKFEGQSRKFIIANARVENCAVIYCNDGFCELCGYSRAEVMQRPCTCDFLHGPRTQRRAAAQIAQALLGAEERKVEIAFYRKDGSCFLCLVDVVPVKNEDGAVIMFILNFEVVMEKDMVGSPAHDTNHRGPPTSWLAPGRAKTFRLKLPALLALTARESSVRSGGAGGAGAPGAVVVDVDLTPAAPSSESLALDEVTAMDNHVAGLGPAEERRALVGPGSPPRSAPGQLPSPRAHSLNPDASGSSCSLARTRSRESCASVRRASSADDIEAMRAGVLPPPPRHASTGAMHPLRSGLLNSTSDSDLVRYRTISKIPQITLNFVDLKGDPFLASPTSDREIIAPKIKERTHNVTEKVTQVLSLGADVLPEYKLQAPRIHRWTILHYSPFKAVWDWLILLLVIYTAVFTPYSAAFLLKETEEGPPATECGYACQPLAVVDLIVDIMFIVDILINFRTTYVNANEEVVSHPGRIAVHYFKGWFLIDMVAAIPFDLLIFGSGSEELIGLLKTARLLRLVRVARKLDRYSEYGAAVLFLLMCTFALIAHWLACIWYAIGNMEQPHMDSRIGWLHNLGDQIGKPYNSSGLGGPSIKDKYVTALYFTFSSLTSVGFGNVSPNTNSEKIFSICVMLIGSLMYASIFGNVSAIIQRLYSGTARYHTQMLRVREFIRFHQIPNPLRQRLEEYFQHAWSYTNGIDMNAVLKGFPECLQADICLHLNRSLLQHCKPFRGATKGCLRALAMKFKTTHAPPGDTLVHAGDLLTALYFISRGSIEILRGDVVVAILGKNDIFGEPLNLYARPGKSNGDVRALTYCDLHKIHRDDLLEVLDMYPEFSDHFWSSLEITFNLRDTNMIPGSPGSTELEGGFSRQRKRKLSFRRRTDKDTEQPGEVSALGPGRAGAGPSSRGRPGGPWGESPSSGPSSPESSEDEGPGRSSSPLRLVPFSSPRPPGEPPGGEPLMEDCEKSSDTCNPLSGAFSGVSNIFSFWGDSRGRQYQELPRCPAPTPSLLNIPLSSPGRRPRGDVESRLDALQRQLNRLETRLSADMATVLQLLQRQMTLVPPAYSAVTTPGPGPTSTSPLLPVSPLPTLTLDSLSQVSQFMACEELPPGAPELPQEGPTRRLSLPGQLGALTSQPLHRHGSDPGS", "test": "primary screen, population patch clamp on CHO cells stably expressing hERG; higher = less effect of the substance", "units": {"hERG current change (%, negative = inhibition) at 10uM": "%"}}
{"smiles": "CC(C)(C)C1CCC(=NOC(=O)c2ccc(F)cc2)CC1", "note": "(stereo not shown)", "hERG current change (%, negative = inhibition) at 10uM": 15.7}
{"smiles": "C=CCN(C(=O)c1ccc(Cl)cc1)c1ccccc1C(=O)NCC(=O)O", "hERG current change (%, negative = inhibition) at 10uM": 21.1}
{"smiles": "CC(=O)Nc1ccc(N2C(=O)CSC2c2cccc([N+](=O)[O-])c2)cc1", "note": "(stereo not shown)", "hERG current change (%, negative = inhibition) at 10uM": 15.6}
{"smiles": "CCOC(=O)C[C@H]1c2ccccc2S(=O)(=O)N1C1CC1", "hERG current change (%, negative = inhibition) at 10uM": 5.78}
{"smiles": "CN(C(=O)COC(=O)c1ccccc1Nc1ccccc1)C1CCS(=O)(=O)C1", "note": "(stereo not shown)", "hERG current change (%, negative = inhibition) at 10uM": -41.4}
{"smiles": "COC(=O)N/N=C(\\C)c1ccccc1OC(F)F", "hERG current change (%, negative = inhibition) at 10uM": 1.52}
{"smiles": "O=C(Cc1ccc(Cl)cc1Cl)OCC(=O)N1CCN(C(=O)c2ccco2)CC1", "hERG current change (%, negative = inhibition) at 10uM": -57.6}
{"smiles": "CC(C)Nc1nc(NNc2nc(Cl)nc(NC(C)(C)C)n2)nc(NC(C)C)n1", "hERG current change (%, negative = inhibition) at 10uM": 10.1}
{"smiles": "Cc1nnc(SCC(=O)Nc2nc(-c3ccccc3)cs2)n1N", "hERG current change (%, negative = inhibition) at 10uM": 2.68}
{"smiles": "O=C(NCc1ccc(Cl)cc1)C1CCCN(c2ncnc3c2nc2n3CCCCC2)C1", "note": "(stereo not shown)", "hERG current change (%, negative = inhibition) at 10uM": -55.4}
{"smiles": "CN1CCN(c2nc3c(c(=O)n(C)c(=O)n3C)n2Cc2ccccc2F)CC1", "hERG current change (%, negative = inhibition) at 10uM": -4.91}
{"smiles": "Cc1cc(C)cc(OCC(=O)NC(C)c2ccccc2)c1", "note": "(stereo not shown)", "hERG current change (%, negative = inhibition) at 10uM": 15.2}
{"smiles": "CCc1nc(SCC(=O)Nc2nnc(CC)s2)c2c(=O)n(C)c(=O)n(C)c2n1", "hERG current change (%, negative = inhibition) at 10uM": 4.23}
{"smiles": "COc1ccc(N2CCN(C(=O)c3ccc(F)cc3)CC2)c([N+](=O)[O-])c1", "hERG current change (%, negative = inhibition) at 10uM": -70.1}
{"smiles": "Cc1cccn2c(=O)c3cc(C(=O)NC4CCCC4)c(=N)n(CC4CCCO4)c3nc12", "note": "(stereo not shown)", "hERG current change (%, negative = inhibition) at 10uM": -74.4}
{"smiles": "Cc1nn(C)c(C)c1CN(Cc1nc(CCC(C)C)no1)C(C)C", "hERG current change (%, negative = inhibition) at 10uM": 13}
{"smiles": "CCOC(=O)c1c(-c2ccccc2)cn2c(C)cc(C)nc12", "hERG current change (%, negative = inhibition) at 10uM": -22.9}
{"smiles": "O=C(OCC(=O)N1CCN(C(=O)c2ccco2)CC1)c1cccc(S(=O)(=O)N2CCc3ccccc32)c1", "hERG current change (%, negative = inhibition) at 10uM": -84}
{"smiles": "COc1ccc(NC(=O)CN2CCN(c3nc(-c4ccc(F)cc4)cs3)CC2)c(OC)c1", "hERG current change (%, negative = inhibition) at 10uM": 20.7}
{"smiles": "CC(C)CCN1CCN(Cc2cccs2)CC1CCO", "note": "(stereo not shown)", "hERG current change (%, negative = inhibition) at 10uM": -10.7}
{"smiles": "CCOC(=O)c1c(CS(=O)(=O)c2ccccc2)n(C)c2cc(Br)c(O)cc12", "hERG current change (%, negative = inhibition) at 10uM": 5.4}
{"smiles": "COc1cccc(NC(=O)c2sc3ncn(CC(=O)N4CCN(c5ccccn5)CC4)c(=O)c3c2C)c1", "hERG current change (%, negative = inhibition) at 10uM": -0.877}
{"smiles": "Cc1ccc(CN2CCN(Cc3ccccn3)CC2CCO)cc1", "note": "(stereo not shown)", "hERG current change (%, negative = inhibition) at 10uM": -47.9}
{"smiles": "CCOC(=O)C1(CCc2ccccc2)CCN(C(=O)CCn2cncn2)CC1", "hERG current change (%, negative = inhibition) at 10uM": -63.2}
{"smiles": "Cc1cc(C)n2nnnc2n1", "hERG current change (%, negative = inhibition) at 10uM": 18.5}
{"smiles": "Cn1c(=O)[nH]c(=O)c2c1nc(N1CCCC1)n2CCCSc1nnnn1-c1ccccc1", "hERG current change (%, negative = inhibition) at 10uM": -13.5}
{"smiles": "Cn1cc(CN2CCC(C(O)CCc3ccccc3)CC2)c(-c2ccccc2F)n1", "note": "(stereo not shown)", "hERG current change (%, negative = inhibition) at 10uM": -71.3}
{"smiles": "C/C(CC(=O)NC1CCCCCC1)=N\\NC(=O)c1cnccn1", "hERG current change (%, negative = inhibition) at 10uM": 2.01}
{"smiles": "CC(=O)SC(C)CC(=O)Nc1ccccc1", "note": "(stereo not shown)", "hERG current change (%, negative = inhibition) at 10uM": 7.33}
{"smiles": "CCN1CCN(C(=O)CCN2C(=O)c3ccccc3C2=O)CC1", "hERG current change (%, negative = inhibition) at 10uM": -1.77}
{"smiles": "Cc1cc(C)n(-c2nc(NCC3CCCO3)c3c4c(sc3n2)COC(C)(C)C4)n1", "note": "(stereo not shown)", "hERG current change (%, negative = inhibition) at 10uM": -20.2}
